# In the supplement of paper PMC4237247:
# Structures can show the parent of a compound that is named as a salt.
# Test system: HeLa
# Assay: percent cells in S phase; higher = more S arrest
# Details: 10 µM; 20 h
# Procedure: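 HTS of 79,827 drug-like compounds at 10 uM. HeLa cells in 384-well plates were treated for 20 h, fixed, stained with Vybrant DyeCycle Green and scanned on an Acumen eX3 cytometer to give per-well cell cycle profiles (% cells in each phase). The plate Z' was 0.51. Only hits are listed: G1 hits >4 SD and S hits >5 SD from the mean.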
row,Compound,percent cells in S phase
1,Cn1c(SCc2ccccc2)nc2ccccc2c1=O (hit class: S-phase inhibitor),20.6%
2,Nc1ccn([C@H]2CC[C@@H](CO)O2)c(=O)n1 [Zalcitabine] (hit class: S-phase inhibitor),21.2%
3,Cc1cc([N+](=O)[O-])ccc1NCc1ccc(F)c(F)c1 (hit class: G1-phase inhibitor),9.44%
4,C[C@@H]1CCC[C@H](C)N1NC(=O)c1ccc(Cl)c(S(N)(=O)=O)c1 [Clopamide] (hit class: G1-phase inhibitor),8.75%
5,C[C@@H]1C[C@H]2[C@@H]3C[C@H](F)C4=CC(=O)C=C[C@]4(C)[C@@]3(Cl)[C@@H](O)C[C@]2(C)[C@H]1C(=O)COC(=O)C(C)(C)C [Clocortolone pivalate] (hit class: S-phase inhibitor),23.2%
6,COc1c(C)c2c(c(O)c1C/C=C(\C)CCC(=O)O)C(=O)OC2 [Mycophenolic acid] (hit class: S-phase inhibitor),27.7%
7,COc1ccc(CSc2nncn2N)cc1 (hit class: S-phase inhibitor),19.7%
8,Cc1ccc(-c2cc(-c3ccccc3Cl)[nH]n2)c(O)c1 (hit class: G1-phase inhibitor),7.81%
9,CCN(CC)Cc1c(O)ccc2c(=O)c(-c3ccccc3)coc12 (hit class: S-phase inhibitor),22.3%
10,c1ccc2c(c1)Nc1nc3ccccc3nc1O2 (hit class: G1-phase inhibitor),7.38%
11,COc1[nH]c2ccccc2c1C=NO (hit class: S-phase inhibitor),19.8%
12,O=C1c2c(O)ccc(O)c2C(=O)c2c(NCCNCCO)ccc(NCCNCCO)c21 [Mitoxantrone dihydrochloride] (hit class: G1-phase inhibitor),6.2%
13,CC[C@@H](C(=O)[C@@H](C)[C@@H](O)[C@H](C)CCc1ccc(C)c(O)c1C(=O)O)[C@H]1O[C@](CC)([C@H]2CC[C@](O)(CC)[C@H](C)O2)C[C@@H]1C [Lasalocid sodium salt] (hit class: G1-phase inhibitor),8.33%
14,COc1ccc(C(=O)c2coc3ccc(OC)cc3c2=O)cc1 (hit class: G1-phase inhibitor),7.3%
15,CC(=O)C1=C(O)C(=O)N(CC(=O)O)C1c1ccccc1F (configuration not stated) (hit class: S-phase inhibitor),20.4%
16,O=C(COc1ccc(Cl)cc1)NC(Cc1c[nH]c2ccccc12)C(=O)O (configuration not stated) (hit class: G1-phase inhibitor),6.86%
17,Cc1cc(N2CCCCC2)c(F)cc1[N+](=O)[O-] (hit class: S-phase inhibitor),29.5%
